Compounds with a hit are over-represented: about 2.9% of the library has one in this group of screens.
MEKK3 PB1 HTS – modulators (inhibitors or enhancers) of MEK5 binding to human MEKK3 PB1 domain | binding response (% of control), % at 10 µM | Q99759 | bead-based flow cytometry, Alexa488-MEK5 binding to MEKK3; actives lie on both sides; 0 = blocked by unlabeled MEK5, 100 = vehicle | 1.4% of 290,000 active;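 active = binding response more than 3 SD above or below the average of its plate-row segment, actives on both sides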;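 note: Alexa488 bead fluorescence after subtracting the streptavidin-only scavenger bead signal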
ABCB6 inh 2 – blocks the human ABCB6 transporter; fluorescence ratio to DMSO, % at 10 µM; AID 602162; 0.19% of 360,000 active; K562-ABCB6 porphyrin accumulation, flow cytometry, 1 h; hits give low values;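 active = fluorescence ratio to DMSO below 75%, the collection mean minus 3 SD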;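 note: signal is porphyrin accumulated inside mitochondria; 100% equals median channel fluorescence of DMSO control wells; lower ratio means ABCB6 inhibition with less porphyrin fluorescence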
Target sequence (Q9NP58 whole entry, looked up): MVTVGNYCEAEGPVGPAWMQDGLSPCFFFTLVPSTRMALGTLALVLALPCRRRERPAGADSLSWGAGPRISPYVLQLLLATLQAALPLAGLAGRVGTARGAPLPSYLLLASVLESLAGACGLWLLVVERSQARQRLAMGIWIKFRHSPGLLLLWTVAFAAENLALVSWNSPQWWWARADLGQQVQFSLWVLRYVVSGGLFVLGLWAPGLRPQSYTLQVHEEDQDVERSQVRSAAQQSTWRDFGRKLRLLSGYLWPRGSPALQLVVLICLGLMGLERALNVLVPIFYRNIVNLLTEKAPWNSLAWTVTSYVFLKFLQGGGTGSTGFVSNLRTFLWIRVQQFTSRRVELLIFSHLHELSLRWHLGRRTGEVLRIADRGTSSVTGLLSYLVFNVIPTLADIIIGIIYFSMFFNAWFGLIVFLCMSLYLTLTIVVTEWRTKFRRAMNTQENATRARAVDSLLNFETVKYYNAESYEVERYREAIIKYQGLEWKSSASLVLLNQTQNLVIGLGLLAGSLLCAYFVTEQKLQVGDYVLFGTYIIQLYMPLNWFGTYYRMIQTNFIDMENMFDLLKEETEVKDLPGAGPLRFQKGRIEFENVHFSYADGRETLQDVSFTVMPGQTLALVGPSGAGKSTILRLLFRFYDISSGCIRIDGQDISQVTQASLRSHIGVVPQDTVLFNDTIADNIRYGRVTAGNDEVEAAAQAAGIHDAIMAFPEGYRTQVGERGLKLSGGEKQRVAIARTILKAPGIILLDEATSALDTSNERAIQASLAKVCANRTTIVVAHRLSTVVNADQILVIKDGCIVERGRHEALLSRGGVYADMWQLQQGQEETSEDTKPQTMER
MEKK2 WT-MEK5 – raises or lowers MEK5 binding to wildtype human MEKK2 PB1 domain; Q9Y2U5; bead flow cytometry, Alexa488-MEK5 binding to MEKK2 WT; actives lie on both sides; binding response (% of control), % at 10 µM; 1.1% of 290,000 active; AID 1531; in the data active = binding response below about 67% or above about 130%
CRFBP-R2 block – antagonists of CRF-binding protein/CRF-R2 receptor complex. HEK293 CRF-R2/CRF-BP, CRF-induced calcium fluorescence. inhibition, % at 11.8 µM. 0.59% of 350,000 active;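 active = inhibition of the ligand-induced calcium signal above about 50% at the single tested concentration, limit read from the data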
CRFR2-BP ag – agonists of human CRF-binding protein/CRF-R2 receptor complex; activation, % at 13.2 µM; HEK293 CRF-R2/CRF-BP, calcium dye fluorescence (FLIPR); percent of saturating CRF peptide response; 0.46% of 350,000 active;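 active = activation of at least 50%, plus an integration ratio under a set limit after plate pattern correction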;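 note: plate controls were neutral control wells without compound for no effect and CRF at EC100 for full effect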
MEKK2mut PB1 HTS – signal of MEK5 binding to mutant human MEKK2 PB1 domain; bead flow cytometry, Alexa488-MEK5 binding to MEKK2 mutant; percent response, % at 10 µM; 0.35% of 290,000 active; in the data active = percent response above about 24%, passing the limit was not always enough
MEKK2wt confirm – raises or lowers MEK5 binding to wildtype human MEKK2, retest. shares compounds with MEKK3 PB1 HTS. bead flow cytometry, Alexa488-MEK5 binding to MEKK2 WT; actives lie on both sides. binding response (% of control), % at 10 µM. 2.4% of 5,900 active. AID 1892; in the data active = binding response below about 16% or above about 210%; inactive = in between
MEKK2mut-MEK5 – signal of MEK5 binding to mutant human MEKK2, retest | bead flow cytometry, Alexa488-MEK5 binding to MEKK2 mutant | percent response, % at 10 µM | 2% of 5,900 active | shares compounds with MEKK3 PB1 HTS; in the data active = percent response mostly above about 71%, no sharp cut-off; inactive = mostly below about 38%;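 note: higher means compound restores mutant binding toward wildtype level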
MEKK3-MEK5 inh – MEKK3-MEK5 PB1 inhibition, single concentration confirmation; shares compounds with MEKK3 PB1 HTS; bead flow cytometry, Alexa488-MEK5 binding to MEKK3; hits give low values; binding response (% of control), % at 10 µM; 1.8% of 5,900 active; AID 1894;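 active = binding response below 72% of control, or above a set upper limit, though filed actives all read lower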;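 note: 100% = DMSO only wells and 0% = binding blocked by excess unlabeled MEK5; lower values mean stronger disruption of MEK5 binding to MEKK3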
Numbers without * were called inactive; . = no result shown; [ ] = remark or other dose.

SMILES	MEKK3 PB1 HTS	ABCB6 inh 2	MEKK2 WT-MEK5	CRFBP-R2 block	CRFR2-BP ag	MEKK2mut PB1 HTS	MEKK2wt confirm	MEKK2mut-MEK5	MEKK3-MEK5 inh
CC(C)OC(=O)c1ccc(OC(=O)c2cccnc2)cc1	105.0	103.0	104.0	-40.5	-1.7	6.0	.	.	.
COC(=O)c1ccc(C2C(Oc3ccc(OC)cc3)C(=O)N2CCc2ccc(OC)c(OC)c2)cc1 (stereo not given)	157.0*	100.0	109.0	6.4	1.7	1.0	104.0	4.0	104.0
Cc1cc(OCC(=O)NCCCN2CCOCC2)c2c(C)cc(=O)oc2c1	100.0	104.0	104.0	-1.4	-1.0	1.0	.	.	.
O=C(Nc1ccc(F)cc1)Nc1ccc(Oc2ncnc3cc(Cl)ccc23)nc1	69.0*[inhibitor]	97.0	75.0	-7.4	0.7	-33.0	104.0	2.0	102.0
CCc1cccc(C)c1NC(=S)NCc1ccccc1	105.0	92.0	104.0	-11.7	-4.1	1.0	.	.	.
Cc1cc(C)c2sc(N(CCCN(C)C)C(=O)CN3C(=O)c4ccccc4C3=O)nc2c1	70.0*[inhibitor]	102.0	321.0*	-5.2	2.6	82.0*	156.0	37.0	115.0
CCOC(=O)[C@]12CCC=C1N(Cc1cccc3ccccc13)C(=O)[C@H](CC(=O)NCCCCc1ccccc1)C2	.	97.0	.	.	.	.	.	.	.
O=C(c1cccc(S(=O)(=O)N2CCCC2)c1)N1CCN(S(=O)(=O)c2cccc(Cl)c2)CC1	.	98.0	.	-0.9	-1.1	.	.	.	.
CC(=O)N1CCN(Cc2nc3cc([N+](=O)[O-])ccc3n2C)CC1	96.0	99.0	100.0	-6.8	0.1	-2.0	.	.	.
NC(=O)CSc1nnc(-c2cc3ccccc3o2)n1Cc1ccccc1	124.0*	92.0	119.0	12.1	1.1	9.0	98.0	3.0	104.0
COc1cc(C(=O)NNC(=O)COc2cccc(F)c2)ccc1OCC(=O)N1CCOCC1	.	97.0	.	-3.3	-0.4	.	.	.	.
COc1ccc(C(C(=O)OC(C)CN(C)C)c2ccccc2)cc1 (stereo not given)	107.0	86.0	116.0	-4.5	-0.5	25.0*	54.0	-36.0	45.0*
CCN(CC)c1ccc(C(=O)NC(=S)N2CCN(Cc3ccc4c(c3)OCO4)CC2)cc1	145.0*	101.0	107.0	-7.3	-0.7	-1.0	101.0	0.0	102.0
COC(=O)CN1C(=O)N/C(=C/c2ccccc2OC)C1=O	131.0*	100.0	116.0	6.2	-1.5	1.0	104.0	0.0	108.0
O=C(CSc1nnc(NC(=O)c2ccccc2)s1)NC1CCCC1	98.0	102.0	96.0	3.5	0.9	-1.0	.	.	.
CC/C(=C\C(=O)c1ccncc1)Nc1ccc(O)cc1	107.0	104.0	113.0	18.7	0.6	25.0*	96.0	-10.0	98.0
O=C(Nc1cc(C(F)(F)F)ccc1Cl)c1ccncc1	103.0	97.0	96.0	-3.2	-0.8	-5.0	.	.	.
CC(=O)Nc1ccc(OCC(O)Cn2c(C)nc3ccccc32)cc1 (stereo not given)	101.0	88.0	106.0	-7.8	0.6	10.0	.	.	.
CCOC(=O)Cc1csc(NC(=O)/C=C/c2cccc(Br)c2)n1	44.0*[inhibitor]	92.0	47.0*[inhibitor]	-15.4	0.8	-17.0	101.0	-3.0	101.0
Cc1cc(C(=O)NCCCN2CCN(c3cc(Cl)ccc3C)CC2)n(-c2ccccc2)n1	109.0	95.0	139.0*	-1.2	-3.7	21.0	134.0	30.0	104.0
Cc1ccc(S(=O)(=O)N(CC(=O)N/N=C/c2ccco2)c2cc(Cl)cc(Cl)c2)cc1	128.0*	102.0	104.0	38.1	8.8	0.0	96.0	-8.0	105.0
